Records with an inconclusive call do not appear. A call without a number means that no potency is given here. Calls of active or inactive are those of the source. Calls follow the shape of the dose curve; as a rule, active = well fitted cell-killing curve with a large enough effect; inconclusive = small, poorly fitted or top-dose-only effect, or effect the other way; inactive = no such curve, though single readings can be large or run the other way.
Potency is read from the fitted curve at half-maximal effect.

The nature of the assay: Quantitative High-Throughput drug screen in 47 multiple myeloma cell lines against the NCATS MIPE library collection: MOLP8_DSMZ cell viability assay (AID 1918977). Also: nearly all actives have a fitted effect of over 45% in size. The note with it: MOLP8 myeloma viability, CellTiter-Glo ATP luminescence, 48 h; series mostly up to 45.8 µM. The source says: PI: Beverly A. Mock Ph.D.
Laboratory of Cancer Biology and Genetics,
Center for Cancer Research, National Cancer Institute,
National Institute of Health, Bethesda, Maryland
Drug resistance and disease progression are common in multiple myeloma (MM) patients, underscoring the need for new therapeutic combinations. […] We hypothesized that effective combinations would reduce MYC expression and enhance p16 activity. […] These preclinical data identify potentially useful drug combinations for evaluation in drug-resistant MM and reveal potential mechanisms of combined drug sensitivity.
Described herein is the primary MIPE qHTS used to cherrypick compounds. Validated compounds were then further tested for potential synergistic activiy.
[1] Peat TJ, Gaikwad SM, Dubois W, Gyabaah-Kessie N, Zhang S, Gorjifard S, Phyo Z, Andres M, Hughitt VK, Simpson RM, Miller MA, Girvin AT, Taylor A, Williams D, D'Antonio N, Zhang Y, Rajagopalan A, Flietner E, Wilson K, Zhang X, Shinn P, Klumpp-Thomas C, McKnight C, Itkin Z, Chen L, Kazandijian D, Zhang J, Michalowski AM, Simmons JK, Keats J, Thomas CJ, Mock BA. Drug combinations identified by high-throughput screening promote cell cycle transition and upregulate Smad pathways in myeloma. Cancer Lett. 2023 Aug 1;568:216284. doi: 10.1016/j.canlet.2023.216284. Epub 2023 Jun 24. PMID: 37356470; PMCID: PMC10408729.
SEQUENCE No. (e.g., 1, 2, 3, etc.); […] (e.g., Cells, Incubation, Reagent, etc.); VALUE and DESCRIPTION.
1; Cells; 5 uL; white, solid bottom 1536-well Greiner assay plate.
2; Compounds; 23 nL; Kalypsis pin tool (Wako USA) equipped with a 1536-well pin head to transfer to the assay plates.
3; Incubation; 48 hours; 37C incubation.
4; Reagent;5uL; CellTiter Glo (Promega).
5; Detector; 425V; Luminescence; Viewlux PerkinElmer.
NOTES (numbers refer to Sequence numbers above)
1. The cell-based screening methods employed in this study were like those previously published. Briefly, the corresponding myeloma cell lines were screened in 1,536-well plates with 500 cells, 5-uL per well for inhibition of cell viability (assessed by measuring ATP levels with CellTiterGlo).
2. NCATS MIPE 4.0 library of approved and investigational drugs were added using the Kalypsis pin tool. Wells treated with DMSO only for 100% viability and media only for 0% viability were used as controls.
3. The assay plates were covered and incubated for 48 hours in a 37C, 5% CO2 incubator with controlled humidity.
4. After 48 hours, CellTilter-GloTM luminescent substrate mix (Promega) reagent was added to the assay plate and plates we incubated for 5 min at room temperature.
5. Signal was measured as median relative luminescence units on a ViewLux (PerkinElmer) multiplate reader.
[1] Heske CM, Davis MI, Baumgart JT, Wilson K, Gormally MV, Chen L, Zhang X, Ceribelli M, Duveau DY, Guha R, Ferrer M, Arnaldez FI, Ji J, Tran HL, Zhang Y, Mendoza A, Helman LJ, Thomas CJ. Matrix Screen Identifies Synergistic Combination of PARP Inhibitors and Nicotinamide Phosphoribosyltransferase (NAMPT) Inhibitors in Ewing Sarcoma. Clin Cancer Res. 2017 Dec 1;23(23):7301-7311. doi: 10.1158/1078-0432.CCR-17-1121. Epub 2017 Sep 12. PMID: 28899971; PMCID: PMC6636827.
In general terms: ATP-based viability assays read luminescence as a measure of living cells.
`O=C1C(Cl)=C(NCCN2CCOCC2)C(=O)c2ncccc21`: the Potency was 2.96 µM (active).

For the molecule `O=C(O)c1ccc(-c2cc3cccnc3c(-c3ccc4nonc4c3)n2)cc1`, the Potency was 26.4 µM (active).

With `NS(=O)(=O)c1ccc(NC2=CC(=O)c3ccccc3C2=O)cc1`, the Potency entry was “inactive”. To `CCN(CC)CCOc1ccc(C(=C(Cl)c2ccccc2)c2ccccc2)cc1` belongs “inactive”. As for `NC1CCC(Nc2nc(Nc3ccc(C(=O)N4CCCCC4)cc3)c3ncn(-c4cccc(F)c4)c3n2)CC1` (stereo not given), the entry is “inactive”; as for `Cn1cc(C=C2C(=O)Nc3cccnc32)c2ccccc21`, “inactive”. As for `COc1cccc([C@@H](C)NCCCc2ccccc2Cl)c1`, the Potency entry is “inactive”. For `Cc1ccc(Nc2cc(-c3cccc(N4C(=O)c5ccccc5C4=O)c3)ncn2)cc1NS(C)(=O)=O`, the Potency is 20.9 µM (active).

Turning to `O=C(CCN1CCN(C(=O)OCc2cc(Cl)cc(Cl)c2)CC1)c1ccc2[nH]c(=O)oc2c1`, the Potency result was “inactive”. Take `C[C@@H]1CCN(C(=O)CC#N)C[C@H]1N(C)c1ncnc2[nH]ccc12`: the Potency entry was “inactive”. To `O=C1NC(=O)C(=Cc2ccc3c(c2)OC(F)(F)O3)S1` belongs “inactive”; to `O=c1[nH]cnc2c1ncn2[C@H]1CC[C@@H](CO)O1`, “inactive”; to `CCn1cc(C(=O)O)c(=O)c2ccc(C)nc21`, “inactive”.

`C=C1C(=O)OC2C=C(C)CCC=C(C)CCC12` (stereo not given): the Potency was 16.6 µM (active). Regarding `COc1cc(Nc2ncc(F)c(Nc3ccc4c(n3)NC(=O)C(C)(C)O4)n2)cc(OC)c1OC`, the Potency is 7.43 µM (active). To `COC(=O)C1=CO[C@@H](O)[C@@H]2C(CO)=CC[C@@H]12` belongs 23.5 µM (active); to `Cc1nc(N)sc1-c1ccnc(Nc2ccc(N3CCOCC3)cc2)n1`, 7.43 µM (active). As for `CN1C[C@H]2c3ccccc3Oc3ccc(Cl)cc3[C@@H]2C1`, the entry is “inactive”; as for `OC[C@H]1O[C@@H](n2cnc3c2NC=NC[C@@H]3O)C[C@H]1O`, “inactive”.

Take `Cn1c(N2CCCCS2(=O)=O)nc(C(=O)NCc2ccc(F)cc2)c(O)c1=O`: the Potency result was “inactive”. As for `CC(C)(C(=O)NCC(F)(F)C(F)(F)F)C(=O)N[C@@H]1C(=O)Nc2ccccc2-c2ccccc21`, the entry is “inactive”; as for `CC(C)OC(=O)CCCC=CC[C@@H]1[C@H](C=C[C@@H](O)COc2cccc(C(F)(F)F)c2)[C@H](O)C[C@@H]1O`, 26.4 µM (active); as for `CCOC1OC(=O)C[C@H]1NC(=O)[C@@H]1CCCN1C(=O)[C@@H](NC(=O)c1ccc(N)c(Cl)c1)C(C)(C)C` (stereo not given in full), “inactive”. To `CC(=NNC(=S)N1CCC1)c1ccccn1` belongs “inactive”. As for `O=C1NC(=O)C(=Cc2cccc(C(F)(F)F)c2)S1`, the entry is “inactive”; as for `CN(C)Cc1ccc(-c2nc3cccc4c3n2CCNC4=O)cc1`, 13.2 µM (active); as for `CCOC(=O)O[C@]1(C(=O)OCCl)CC[C@@H]2[C@H]3CCC4=CC(=O)C=C[C@]4(C)[C@@H]3[C@@H](O)C[C@@]21C`, “inactive”.

For `O=C(O)C(O)Cc1ccc(O)c(O)c1` (stereo not given), the Potency is 20.9 µM (active). To `Cc1c(NC(=O)c2ccc(C(C)(C)C)cc2)cccc1-c1cn(C)c(=O)c(Nc2ccc(C(=O)N3CCOCC3)cc2)n1` belongs “inactive”; to `CCC(=O)NC[C@H](Cc1ccc(OCCc2nc(-c3ccccc3)oc2C)cc1)NC(C)=CC(=O)c1ccc(C(F)(F)F)cc1`, 23.5 µM (active); to `CON=C(C(=O)N[C@@H]1C(=O)N2C(C(=O)OCOC(=O)C(C)(C)C)=C(C=Cc3scnc3C)CS[C@H]12)c1csc(N)n1`, “inactive”. In the case of `O=c1cc(N2CCOCC2)oc2c(-c3cccc4c3sc3ccccc34)cccc12`, the Potency is 4.18 µM (active). As to `Clc1ccc(C(c2ccc(Cl)cc2)n2cc[n+](CC(OCc3ccc(Cl)cc3Cl)c3ccc(Cl)cc3Cl)c2)cc1` (stereo not given), the Potency was 18.7 µM (active). Regarding `Nc1ncnc2c1nc(Cl)n2[C@@H]1O[C@H](CO)[C@@H](O)[C@@H]1O`, the Potency is 7.43 µM (active). As for `CC(C)(C)COc1ccc(-n2cc(C(=O)O)cn2)cc1C#N`, the entry is “inactive”; as for `COc1cc2nc(-c3ccc(N4CCN(C)CC4)cc3)nc(NCCN3CCOCC3)c2cc1OC`, 0.0418 µM (active); as for `C=C1C(=O)[C@@]23C(CC[C@@H]1[C@H]2O)[C@@]12CO[C@]3(O)[C@@H](O)[C@@H]1C(C)(C)CC[C@@H]2O` (stereo not given in full), 2.35 µM (active).

In the case of `Clc1ccc(-c2nc3sccn3c2C=NOCc2ccc(Cl)c(Cl)c2)cc1`, the Potency result was “inactive”. As for `CC#CCn1c(N2CCC[C@@H](N)C2)nc2c1c(=O)n(Cc1nc(C)c3ccccc3n1)c(=O)n2C`, the entry is “inactive”.

Consider `COc1ccc2cc(-c3nc(-c4ccc(S(C)=O)cc4)[nH]c3-c3ccncc3)ccc2c1` (stereo not given), for which the Potency result was “inactive”.

For the origin of these results see PubChem BioAssay (NCATS).
